{"source": "PubChem BioAssay AID2797", "about": "(The Scripps Research Institute Molecular Screening Center, 2010)", "note": "Screen size: about 320,000 compounds; about 820 (0.26%) were called active. The sample holds actives, similar compounds and a random draw of the others, so the mix is not that of the screen. Values without a mark were called inactive.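 How the source made its calls: active means activation above the mean activation of all tested compounds plus 3 SD, per screening run (cut at about 20% in these data); inactive means the rest.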", "data": [{"biological_target": "Vasopressin V1a receptor (Homo sapiens) (UniProt P37288)", "sequence (P37288 whole entry, looked up)": "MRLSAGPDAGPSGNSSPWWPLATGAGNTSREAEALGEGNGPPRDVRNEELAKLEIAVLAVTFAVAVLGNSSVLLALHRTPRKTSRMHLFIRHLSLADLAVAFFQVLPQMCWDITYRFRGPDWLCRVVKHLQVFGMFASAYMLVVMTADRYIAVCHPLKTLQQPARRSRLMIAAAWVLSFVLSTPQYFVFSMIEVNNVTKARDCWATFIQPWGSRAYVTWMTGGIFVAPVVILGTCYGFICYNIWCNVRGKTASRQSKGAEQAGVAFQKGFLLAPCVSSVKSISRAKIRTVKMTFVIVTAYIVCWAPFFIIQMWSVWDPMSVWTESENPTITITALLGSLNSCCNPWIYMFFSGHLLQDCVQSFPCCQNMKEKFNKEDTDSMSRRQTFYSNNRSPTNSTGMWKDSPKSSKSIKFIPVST", "assay": "agonists of human V1a receptor, primary screen, counter-screen for OXTR agonist project, fluorescence, CHO-V1R cells (AID 2797);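 further: signal is peak over basal fluorescence ratio across a 100 second FLIPR read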", "settings": "Fluo-8 calcium fluorescence, agonist mode, at 3 µM, active compounds read high, 0% DMSO, 100% 3 nM vasopressin", "values": [{"smiles": "CCOC(=O)N1CCN(CCC(=O)Nc2ccccc2)CC1", "activation": "0.3%"}, {"smiles": "COC(=O)C1=C(C(=O)OC)C(c2cc([N+](=O)[O-])ccc2O)c2sc(=O)[nH]c2S1", "note": "(stereo unspecified)", "activation": "0.68%"}, {"smiles": "CCOc1ccc(C2NC(=S)NC3=C2CCc2ccccc23)cc1", "note": "(stereo unspecified)", "activation": "0.4%"}, {"smiles": "NS(=O)(=O)c1ccc(NC(=O)COC(=O)C2(c3ccc(F)cc3)CCCC2)cc1", "activation": "10.2%"}, {"smiles": "CCOC(=O)N1CCN(C(=O)CSc2nc(=O)n3cccc(C)c3n2)CC1", "activation": "-0.26%"}, {"smiles": "COc1ccc(C23NCCN2C(=O)c2ccccc23)cc1", "note": "(stereo unspecified)", "activation": "-0.14%"}, {"smiles": "Cc1onc(-c2ccccc2)c1C(=O)NNC(=S)NC(=O)c1ccc(F)cc1", "activation": "21.1% (active)"}, {"smiles": "CCOc1ccc(NC(=O)CSc2nncn2C)cc1", "activation": "0.81%"}, {"smiles": "COCCCNC(=S)NCCNc1nc2cc(C)c(C)cc2cc1C#N", "activation": "-0.33%"}, {"smiles": "Cc1cccc(CN2CCC(CNC(=O)Nc3ccc(F)c(Cl)c3)CC2)c1", "activation": "26.4% (active)"}, {"smiles": "Cc1cc(N2C(=O)C(O)=C(C(=O)c3ccc(C)o3)C2c2ccc(OCc3ccccc3)cc2)no1", "note": "(stereo unspecified)", "activation": "0.41%"}, {"smiles": "C=CCN(C(=O)Nc1ccc2oc(C)nc2c1)c1ccccc1", "activation": "0.19%"}, {"smiles": "CCc1c(O)cc2n(c1=O)-c1ccccc1C2(C)C", "activation": "1.27%"}, {"smiles": "CN1C(=O)c2cccc3c(N)ccc(c23)C1=O", "activation": "133% (active)"}, {"smiles": "CC(Oc1ccc2ccccc2c1)C(=O)NNC(=S)NC(=O)c1ccco1", "note": "(stereo unspecified)", "activation": "23% (active)"}, {"smiles": "CC(=O)Nc1cccc(NC(=O)CSc2nccn2Cc2ccc(F)cc2)c1", "activation": "3.25%"}, {"smiles": "O=C(C[n+]1ccc2c(c1)nnn2-c1ccccc1)c1ccc(Cl)cc1", "activation": "-1.54%"}, {"smiles": "Cc1ccc(NC(=O)CSc2nn3c(=O)c(C)nnc3s2)cc1Cl", "activation": "0.31%"}, {"smiles": "Cc1ccc(C(=O)NCCNC(=O)c2cnccn2)cc1", "activation": "0.28%"}, {"smiles": "Cc1ccc(S(=O)(=O)NCCC(=O)NNC(=O)C2COc3ccccc3O2)cc1", "note": "(stereo unspecified)", "activation": "-0.1%"}, {"smiles": "Cc1nc(-c2ccc(Cl)cc2)sc1C1(C)CC(c2ccccc2F)=NO1", "note": "(stereo unspecified)", "activation": "0.6%"}, {"smiles": "CCN(CC)C(CNC(=O)CSc1nnnn1-c1cccc(F)c1)c1ccco1", "note": "(stereo unspecified)", "activation": "-0.26%"}, {"smiles": "Cc1onc(-c2ccccc2)c1C(=O)Nc1ccccc1C#N", "activation": "-1.51%"}, {"smiles": "COCCN(C(=O)CC1CCCCC1)c1c(N)n(CC(C)C)c(=O)[nH]c1=O", "activation": "-0.63%"}, {"smiles": "Fc1ccc(COc2ccc(-c3nnco3)cc2)cc1", "activation": "0.56%"}, {"smiles": "COCCCNC(=S)NC(=O)c1ccccc1", "activation": "1.26%"}, {"smiles": "COc1ccccc1NC(=O)/C=C/C(N)=O", "activation": "0.73%"}, {"smiles": "Cc1cc2nc3c(=O)n(Cc4ccccc4)c(=O)[nH]c3nc2cc1N", "activation": "73.4% (active)"}, {"smiles": "CN(C)/C=C1/Nc2ccccc2C1=O", "activation": "1.1%"}, {"smiles": "Cc1ccccc1NC(=S)NC(=O)Cc1ccc(Cl)cc1", "activation": "26.2% (active)"}, {"smiles": "Cc1nn(C)cc1C(=O)c1ccccc1", "activation": "0.77%"}, {"smiles": "Cc1nn(C)cc1N1C(=O)c2cccc3c(N)ccc(c23)C1=O", "activation": "66.8% (active)"}, {"smiles": "CC(C)c1cc(NCc2ccccn2)n2c(nc3ccccc32)c1C#N", "activation": "-0.18%"}, {"smiles": "CCN(CC)C(=O)N(CC)Cc1ccccc1", "activation": "0.23%"}, {"smiles": "Cc1cccc(NC(=S)NCCc2ccc(Cl)cc2)c1C", "activation": "0.32%"}, {"smiles": "CCN(CC)c1ccc(C(=O)Nn2c(C)nc3ccccc3c2=O)cc1", "activation": "6.78%"}, {"smiles": "CCOC(=O)Cc1c(C)nc2c(C#N)c(C)nn2c1C", "activation": "-0.1%"}, {"smiles": "CC1(C)OC(=O)C(=CSc2ccc(C(C)(C)C)cc2)C(=O)O1", "activation": "1%"}, {"smiles": "Cc1ccc(C)c(CN2CCC(CNC(=O)Nc3ccc(C)c(F)c3)CC2)c1", "activation": "4.31%"}, {"smiles": "O=C(N/N=C/c1cc([N+](=O)[O-])ccc1O)/C(=C\\c1cccs1)NC(=O)c1ccccc1", "activation": "0.52%"}, {"smiles": "CC(C)C(=O)Nc1cccc(NC(=S)NC(=O)C(c2ccccc2)c2ccccc2)c1", "activation": "6.96%"}, {"smiles": "CCCc1ccc(OCC(=O)NNC(=S)NC(=O)c2ccco2)cc1", "activation": "19.5%"}, {"smiles": "Cc1nc(C(=O)Nc2ccc(Cl)cc2)sc1C1(C)CC(c2ccccc2)=NO1", "note": "(stereo unspecified)", "activation": "1.86%"}, {"smiles": "CCOC(=O)N1CCC(O)(c2cc(C)c(C)cc2C)CC1", "activation": "0.01%"}, {"smiles": "Cc1ccc(O)c(NC(=S)NC(=O)COc2ccc(Br)cc2)c1", "activation": "56% (active)"}, {"smiles": "Cc1cccc(NC(=O)CN2CCCN(S(=O)(=O)c3ccc(Br)s3)CC2)c1", "activation": "1.99%"}, {"smiles": "CCCc1ccc(C(=O)[C@@H]2[C@@H](C(C)=O)N3c4ccc(F)cc4C=C[C@@H]3[C@@]23C(=O)Nc2ccccc23)cc1", "activation": "-0.96%"}, {"smiles": "COc1cc(OC)c(-n2c(C)cc(C=O)c2C)cc1Cl", "activation": "-0.41%"}, {"smiles": "CCC(C)NC(=O)N[C@@H](CCSC)C(=O)O", "note": "(stereo partly specified)", "activation": "0.54%"}, {"smiles": "COC(=O)Cc1ccc(NC(=S)NCc2ccc(Cl)cc2)cc1", "activation": "10%"}, {"smiles": "COc1ccc(C(=O)NC(=S)NNC(=O)c2c(-c3ccccc3)noc2C)cc1", "activation": "70.5% (active)"}, {"smiles": "O=C(NCCc1nnc2ccc(SCC(=O)N3CCOCC3)nn12)c1ccccc1", "activation": "-0.68%"}, {"smiles": "Cc1ccc(S(=O)(=O)NC2CCCCCC2)cc1C(N)=O", "activation": "3.64%"}, {"smiles": "Cc1cc(C(=O)CC#N)c(C)n1-c1c(C)n(C)n(-c2ccccc2)c1=O", "activation": "1.66%"}, {"smiles": "Nc1c(C(=O)c2cccs2)sc2nsc(SCCN3CCCCC3)c12", "activation": "34.8% (active)"}, {"smiles": "NC(N)=Nc1nc2ccc(Br)cc2c(=O)[nH]1", "activation": "0.39%"}, {"smiles": "O=C(CC1SC(=Nc2ccccc2F)N(CCN2CCOCC2)C1=O)Nc1ccc(F)cc1F", "note": "(stereo unspecified)", "activation": "-0.11%"}, {"smiles": "CCOC(=O)C1=C(CC)Nc2ccccc2N=C1NC(=O)c1cccc(S(=O)(=O)N2CCCC2)c1", "activation": "-0.11%"}, {"smiles": "CCCCc1nc2cc(C(=O)NCCc3cnn(C)c3)ccc2o1", "activation": "1.32%"}, {"smiles": "O=C(CN1CCN(c2cccc(Cl)c2)CC1)Nc1ccc(S(=O)(=O)N2CCOCC2)cc1", "activation": "26.1% (active)"}, {"smiles": "COc1ccc(CCC(=O)c2ccc(OC)cc2)cc1", "activation": "-0.9%"}]}]}
